According to PubChem BioAssay (Tox21):
Where “and” joins values, the source holds several entries; their conditions need not be identical. Equal entries are not always repeated. Inconclusive results are not listed. Calls of active or inactive are those of the source. Unless noted, calls follow the shape of the dose curve; as a rule, active = well fitted curve in the direction sought with a large enough effect in the repeat runs; inconclusive = weak or mixed curves; inactive = no such curve, though single readings can be large; an effect the other way counts as inactive or inconclusive.

Tests used:
[1] = qHTS assay to identify aromatase inhibitors - cell viability counter screen (AID 743084);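 also: cells stimulated with testosterone during compound exposure; nearly all actives have a fitted effect of over 55% in size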; also: potency is read from the fitted curve at half-maximal effect
[2] = target: Aryl hydrocarbon receptor (Homo sapiens) (UniProt P35869); experiment: qHTS assay to identify small molecule that activate the aryl hydrocarbon receptor (AhR) signaling pathway (AID 743085); also: nearly all actives have a fitted effect of over 15% in size; also: potency is read from the fitted curve at half-maximal effect;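 as to activation: HG2L7.5c1 human HepG2 liver cells with stably integrated DRE-driven firefly reporter; series mostly up to about 70 µM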
Chain of Aryl hydrocarbon receptor (Homo sapiens) (P35869 whole entry, looked up): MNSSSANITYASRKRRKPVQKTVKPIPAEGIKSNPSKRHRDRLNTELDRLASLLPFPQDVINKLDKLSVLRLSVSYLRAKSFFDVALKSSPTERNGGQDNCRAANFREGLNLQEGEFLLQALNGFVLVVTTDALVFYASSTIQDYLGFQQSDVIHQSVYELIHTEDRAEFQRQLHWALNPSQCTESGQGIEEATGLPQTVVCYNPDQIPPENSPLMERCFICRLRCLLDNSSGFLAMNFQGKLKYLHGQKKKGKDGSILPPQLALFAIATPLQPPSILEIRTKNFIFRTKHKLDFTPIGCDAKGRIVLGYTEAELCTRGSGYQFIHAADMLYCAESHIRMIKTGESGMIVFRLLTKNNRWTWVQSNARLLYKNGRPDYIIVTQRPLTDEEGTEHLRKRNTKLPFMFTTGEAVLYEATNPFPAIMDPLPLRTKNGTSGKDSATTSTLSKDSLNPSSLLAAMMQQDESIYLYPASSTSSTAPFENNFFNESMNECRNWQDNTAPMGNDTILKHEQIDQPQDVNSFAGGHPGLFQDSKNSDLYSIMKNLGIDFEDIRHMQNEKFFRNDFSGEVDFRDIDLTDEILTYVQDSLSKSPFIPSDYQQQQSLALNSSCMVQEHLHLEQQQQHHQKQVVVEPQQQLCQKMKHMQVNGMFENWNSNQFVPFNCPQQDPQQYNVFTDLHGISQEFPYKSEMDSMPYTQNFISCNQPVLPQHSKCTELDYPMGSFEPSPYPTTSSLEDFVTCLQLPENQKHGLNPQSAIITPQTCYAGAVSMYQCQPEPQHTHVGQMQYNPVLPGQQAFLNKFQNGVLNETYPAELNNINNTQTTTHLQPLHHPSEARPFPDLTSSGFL
Method in brief: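 Measured in HG2L7.5c1 cells: CellTiter-Fluor signal (30 min incubation, 37C) for viability, then luciferase luminescence (30 min, room temperature). Compound contact time was 24 h at 37C, following a 5 h pre-incubation.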

[3] = qHTS assay to identify small molecule that activate the aryl hydrocarbon receptor (AhR) signaling pathway - cell viability counter screen (AID 743086); also: nearly all actives have a fitted effect of over 45% in size; also: potency is read from the fitted curve at half-maximal effect
Method in brief: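 HepG2-AhR-luc (HG2L7.5c1) cells, 4000/well, treated 24 h at 37 C with compound; viability measured as CellTiter-Fluor fluorescence after 30 min in the same wells as the luciferase read.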

[4] = target: Peroxisome proliferator-activated receptor gamma (Homo sapiens) (UniProt P37231); experiment: qHTS assay to identify small molecule agonists of the peroxisome proliferator-activated receptor gamma (PPARg) signaling pathway (AID 743094; active = well fitted activation curve with a large enough effect in the signal ratio in the repeat runs, not every such curve was filed as active; the % refers to the signal ratio)
Chain of Peroxisome proliferator-activated receptor gamma (Homo sapiens) (P37231 whole entry, looked up): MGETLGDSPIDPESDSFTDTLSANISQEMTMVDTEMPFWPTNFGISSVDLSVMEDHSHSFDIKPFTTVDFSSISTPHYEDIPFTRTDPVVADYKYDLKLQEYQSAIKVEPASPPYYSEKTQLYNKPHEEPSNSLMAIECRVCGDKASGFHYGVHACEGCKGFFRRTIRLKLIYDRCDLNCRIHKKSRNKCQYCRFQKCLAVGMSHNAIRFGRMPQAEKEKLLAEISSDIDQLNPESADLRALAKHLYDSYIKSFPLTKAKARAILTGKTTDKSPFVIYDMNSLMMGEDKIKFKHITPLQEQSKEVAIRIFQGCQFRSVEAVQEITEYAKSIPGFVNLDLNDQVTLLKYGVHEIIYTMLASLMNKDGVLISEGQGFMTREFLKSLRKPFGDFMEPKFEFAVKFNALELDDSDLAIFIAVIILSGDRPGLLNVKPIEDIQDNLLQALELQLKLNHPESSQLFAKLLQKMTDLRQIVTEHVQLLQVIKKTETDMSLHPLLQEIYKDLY
Method in brief: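 Cell-based bla reporter, HEK293H background, PPARg-driven UAS. Pre-incubation 5 h, 37C, 5% CO2. Compound 17 h, 37C. Substrate 1 h RT; fluorescence.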

Measured: Potency

CC(C)(C)c1ccc2c(S(=O)(=O)O)c(C(C)(C)C)ccc2c1
inactive: [1] | [2] | [3]

CC(C)C[C@@H](NC(=O)[C@@H](O)[C@H](N)Cc1ccccc1)C(=O)O
active: [1] 0.75 µM | [3] 0.376 µM
inactive: [2]

CSCCC(N)C(=O)O (configuration not stated)
inactive: [1] | [2] | [3] | [4]

C[C@H](NCCc1ccc(O)cc1)[C@H](O)c1ccc(O)cc1
inactive: [1] | [2] | [3] | [4]

C(=C\c1ccncc1)/c1ccccc1
active: [2] 23.7 µM and 13.3 µM
inactive: [1] | [3] | [4]

NCCO/C=C/[C@H](N)C(=O)O
inactive: [1] | [2] | [3] | [4]

CC(=O)O[C@H]1C[C@@H]2CC[C@@H]3[C@H](CC[C@@]4(C)[C@H]3C[C@H]([N+]3(C)CCCCC3)[C@@H]4OC(C)=O)[C@@]2(C)C[C@@H]1[N+]1(C)CCCCC1
inactive: [1] | [2] | [3] | [4]

COc1c(O)cc2c(c1O)[C@@H]1O[C@H](CO)[C@@H](O)[C@H](O)[C@H]1OC2=O
inactive: [1] | [2] | [3] | [4]

C=CC[N+]1([C@H]2C[C@H]3[C@@H]4CC[C@H]5C[C@H](O)[C@@H](N6CCOCC6)C[C@]5(C)[C@H]4CC[C@]3(C)[C@H]2OC(C)=O)CCCC1
inactive: [1] | [2] | [3] | [4]

O=C1c2c(O)cccc2[C@H]([C@@H]2O[C@H](CO)[C@@H](O)[C@H](O)[C@H]2O)c2cc(CO)cc(O)c21
inactive: [1] | [2] | [3] | [4]

CNC(=O)OCc1cccc(COC(=O)NC)n1
inactive: [1] | [2] | [3] | [4]

O=C(O)/C=C/C(=O)Nc1ccc(S(=O)(=O)Nc2nccs2)cc1
inactive: [1] | [2] | [3] | [4]

C/C(=C\C(=O)OCCCCCCCCC(=O)O)C[C@@H]1OC[C@H](C[C@@H]2O[C@H]2[C@@H](C)[C@H](C)O)[C@@H](O)[C@H]1O
inactive: [1] | [2] | [3] | [4]

C=CC1=C(C(=O)O)N2C(=O)[C@@H](NC(=O)/C(=N/OCC(=O)O)c3csc(N)n3)[C@H]2SC1 (stereo in doubt)
inactive: [1] | [2] | [3] | [4]

O=P(O)(O)CP(=O)(O)O
inactive: [1] | [2] | [3] | [4]

O=C1CCC(c2ccc(-n3ccnc3)cc2)=NN1
inactive: [1] | [3] | [4]
active: [2] 5.96 µM

C=C1[C@H](CO)[C@@H](O)C[C@@H]1n1cnc2c(=O)[nH]c(N)nc21
inactive: [1] | [2] | [3] | [4]

NC(=O)CC[C@@H]1NC(=O)[C@H](Cc2ccccc2)NC(=O)[C@H](Cc2ccc(O)cc2)NC(=O)[C@@H](N)CSSC[C@@H](C(=O)N2CCC[C@H]2C(=O)N[C@@H](CCCN=C(N)N)C(=O)NCC(N)=O)NC(=O)[C@H](CC(N)=O)NC1=O
inactive: [1] | [2] | [3] | [4]

COc1ccc(/C=N/NC(=O)c2ccncc2)c(C(=O)O)c1OC
inactive: [1] | [3] | [4]
active: [2] 11.9 µM

CSCC[C@H](NC(=O)[C@H](Cc1ccc(OS(=O)(=O)O)cc1)NC(=O)[C@@H](N)CC(=O)O)C(=O)NCC(=O)N[C@@H](Cc1c[nH]c2ccccc12)C(=O)N[C@@H](CCSC)C(=O)N[C@@H](CC(=O)O)C(=O)N[C@@H](Cc1ccccc1)C(N)=O
inactive: [1] | [2] | [3] | [4]

CN[C@@H]1[C@@H](O[C@H]2O[C@H](CO)[C@@H](N)[C@H](O)[C@H]2O)O[C@H]2C[C@@H](N)[C@@H](O[C@H]3[C@H](O)[C@@H](O)[C@H](N)C[C@@H]3N)O[C@@H]2[C@@H]1O
inactive: [1] | [2] | [3] | [4]

Cc1c(O)c(=O)ccn1C
inactive: [1] | [2] | [3] | [4]

O=C(O)c1cc(=O)c2c3nc4ccccc4oc-3cc(=O)c2[nH]1
inactive: [1] | [3] | [4]
active: [2] 4.22 µM

CO/N=C(\C(=O)N[C@@H]1C(=O)N2C(C(=O)O)=C(CSc3cnns3)CS[C@H]12)c1csc(N)n1
inactive: [1] | [2] | [3] | [4]

Cc1ncc(C[n+]2csc(CCOP(=O)(O)O)c2C)c(N)n1
inactive: [1] | [2] | [3] | [4]

CCN(CC)CCOC[C@H]1O[C@@H](O)[C@H](OCCN(CC)CC)[C@@H](O)[C@@H]1O
inactive: [1] | [2] | [3] | [4]
